CF NFkB inh: blocks PAF-induced NF-kB reporter in cystic fibrosis cells | KKLEB NF-kB-GFP reporter, GFP fluorescence overnight | AID 588850 | inhibition, % at 5 µM | hit rate 0.86% among 360,000;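 active = at least 50% inhibition at 5 µM, scaled per plate between neutral and stimulator controls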;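 note: PAF is a Pseudomonas aeruginosa culture filtrate used as stimulus; plate controls were PAF-stimulated DMSO wells for no effect and unstimulated DMSO wells for full effect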
ABHD5-PLIN5 inh: ABHD5-PLIN5 protein interaction inhibition; inhibition, % at 4 µM; hit rate 0.78% among 360,000; Split G. princeps luciferase complementation, luminescence, 4 h; Q00G26+Q8WTS1;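 active = inhibition above the mean inhibition across every tested compound plus 3 SD, cut at about 22% in these data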;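 note: 0% = DMSO only wells and the 100% control is not disclosed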
Target sequence (Q00G26 whole entry, looked up): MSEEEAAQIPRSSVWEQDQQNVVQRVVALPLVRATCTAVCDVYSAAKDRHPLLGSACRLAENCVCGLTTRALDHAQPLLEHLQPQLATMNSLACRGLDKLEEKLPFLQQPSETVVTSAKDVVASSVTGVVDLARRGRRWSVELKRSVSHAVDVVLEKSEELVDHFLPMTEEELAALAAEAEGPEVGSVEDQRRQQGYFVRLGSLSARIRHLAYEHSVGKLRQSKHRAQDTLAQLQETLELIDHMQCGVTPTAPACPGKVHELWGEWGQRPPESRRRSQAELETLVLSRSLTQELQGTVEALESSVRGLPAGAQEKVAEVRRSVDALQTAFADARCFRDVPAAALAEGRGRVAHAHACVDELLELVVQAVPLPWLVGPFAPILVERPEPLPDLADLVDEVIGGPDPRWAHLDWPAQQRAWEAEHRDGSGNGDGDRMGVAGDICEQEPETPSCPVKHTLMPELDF
Target sequence (Q8WTS1 whole entry, looked up): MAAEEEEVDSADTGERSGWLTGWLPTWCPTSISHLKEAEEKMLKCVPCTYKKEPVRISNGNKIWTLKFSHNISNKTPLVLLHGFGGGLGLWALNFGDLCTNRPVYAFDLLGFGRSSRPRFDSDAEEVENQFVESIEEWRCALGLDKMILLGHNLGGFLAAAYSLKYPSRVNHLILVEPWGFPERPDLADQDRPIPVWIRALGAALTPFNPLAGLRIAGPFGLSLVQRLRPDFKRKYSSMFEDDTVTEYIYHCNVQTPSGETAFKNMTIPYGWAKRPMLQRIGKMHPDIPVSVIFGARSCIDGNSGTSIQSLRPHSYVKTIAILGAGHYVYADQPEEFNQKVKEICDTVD
TRPM1 prom inh: MITF TRPM1 promoter inhibition in SK-MEL-5 cells. SK-MEL-5 TRPM1 promoter luciferase, 24 h. inhibition, % at 12.5 µM. hit rate 0.83% among 330,000;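 active = mean inhibition across replicates of 60% or more, whatever share of single replicates reaches that level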
Peg3 promoter: Peg3 promoter activity inhibition; inhibition, % at 20 µM; HeLa PEG-Prom luciferase reporter, luminescence, overnight; hit rate 1.7% among 360,000;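 active = inhibition of at least 50% at 20 µM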
KKLEB cytotox: counter-screen for CF NF-kB inhibitors: cytotoxicity | KKLEB CF airway cells viability, ATPlite luminescence, overnight; hits give low values; cells stimulated with P. aeruginosa culture filtrate | activity change (cytotoxicity), % at 5 µM | hit rate 0.36% among 360,000;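 active = corrected activity change at or below -50% at 5 µM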
HIF-2a inh: HIF-2a inhibition; 786-0 RCC cells HIF-2a reporter, luciferase luminescence, overnight; inhibition, % at 18.8 µM; hit rate 0.72% among 360,000; AID 624352;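 active = inhibition of the luminescence signal of 40% or more relative to plate controls, in a single-dose primary screen at 18.75 µM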
ABHD5-PLIN5 conf: confirmation of human ABHD5-PLIN5 interaction inhibitors; biochemical ABHD5-PLIN5 interaction, luminescence; shares compounds with ABHD5-PLIN5 inh; inhibition, % at 4 µM; hit rate 67% among 2,200; in the data active = inhibition above about 23%;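 note: 0% = DMSO vehicle wells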
HNF4 counter: HNF4 split-luciferase signal hit, counter-screen; shares compounds with ABHD5-PLIN5 inh; HNF4 dimerization, luminescence, biochemical; hit rate 77% among 2,200; inhibition, % at 4 µM;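 active = mean inhibition across replicate wells exceeding the computed hit threshold, cut at about 13% in these data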;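 note: light from luciferase halves that rejoin when HNF4 fusion proteins dimerize; 0% = DMSO only wells and the 100% control is not given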
Numbers without * were called inactive. A selection: hits, their analogues and other compounds. The true share with any hit is near 3%.

Results for O=C1NC(=O)N(c2ccc(Cl)cc2)C(=O)/C1=C/c1coc2ccc(O)cc2c1=O ?
CF NFkB inh: -12; ABHD5-PLIN5 inh: 25*; TRPM1 prom inh: 4; Peg3 promoter: 0; KKLEB cytotox: 4; HIF-2a inh: 9; ABHD5-PLIN5 conf: 87*; HNF4 counter: 81*

What do the screens show for `Cn1c(O)c(/C=N/c2ncccn2)c(=O)n(C)c1=O`?
CF NFkB inh: -26; ABHD5-PLIN5 inh: 40*; TRPM1 prom inh: -1; Peg3 promoter: 6; KKLEB cytotox: 1; HIF-2a inh: -9; ABHD5-PLIN5 conf: 8; HNF4 counter: 23*

Results for COc1ccc(-n2c(/C=C/c3ccc(O)cc3)nc3ccccc3c2=O)cc1 ?
CF NFkB inh: -13; ABHD5-PLIN5 inh: 0; TRPM1 prom inh: 4; Peg3 promoter: 38; KKLEB cytotox: -4; HIF-2a inh: -43

Results for C[C@@H]1CN([C@H](C)CO)C(=O)CCCn2nncc2CO[C@@H]1CN(C)C(=O)Oc1ccc2ccccc2c1 ?
CF NFkB inh: 19; ABHD5-PLIN5 inh: 9; Peg3 promoter: -3; KKLEB cytotox: -6; HIF-2a inh: 1

How did Nc1nnc(P(c2ccccc2)c2ccccc2)s1 do in these assays?
CF NFkB inh: 5; ABHD5-PLIN5 inh: 10; TRPM1 prom inh: -7; Peg3 promoter: 21; KKLEB cytotox: -6; HIF-2a inh: 15

How did COc1cccc(CNCCc2c[nH]c3ccccc23)c1 do in these assays?
CF NFkB inh: 0; ABHD5-PLIN5 inh: 3; TRPM1 prom inh: -13; Peg3 promoter: -13; KKLEB cytotox: -4; HIF-2a inh: 11

Results for CNS(=O)(=O)c1ccc(N=Cc2c(O)n(-c3ccc(C)cc3)c(=O)[nH]c2=O)cc1 ?
CF NFkB inh: 2; ABHD5-PLIN5 inh: 28*; TRPM1 prom inh: 8; Peg3 promoter: -9; KKLEB cytotox: -4; HIF-2a inh: 10; ABHD5-PLIN5 conf: 10; HNF4 counter: 37*

What do the screens show for `Cn1c(O)c(C(c2ccncc2)c2c(O)n(C)c(=S)n(C)c2=O)c(=O)n(C)c1=S`?
CF NFkB inh: 5; ABHD5-PLIN5 inh: 14; TRPM1 prom inh: -11; Peg3 promoter: -1; KKLEB cytotox: -2; HIF-2a inh: 10

What do the screens show for `CCN(CC)c1ccccc1`?
CF NFkB inh: 4; ABHD5-PLIN5 inh: 3; TRPM1 prom inh: 0; Peg3 promoter: -12; KKLEB cytotox: 16; HIF-2a inh: 12

How did Cc1cc(C)n(-c2ccc(NN=C(C#N)C#N)cc2)n1 do in these assays?
CF NFkB inh: 76*; ABHD5-PLIN5 inh: 44*; TRPM1 prom inh: 7; Peg3 promoter: -2; KKLEB cytotox: -2; HIF-2a inh: 3; ABHD5-PLIN5 conf: 49*; HNF4 counter: 43*

Results for C[C@@H]1COc2cccc(N3CCN(C)CC3)c2S(=O)(=O)N1 ?
ABHD5-PLIN5 inh: -12; HIF-2a inh: -7

What do the screens show for `CN1C2CNC(=O)CC1C1CCC2C1` (stereo not given)?
CF NFkB inh: -8; ABHD5-PLIN5 inh: -6; Peg3 promoter: -2; KKLEB cytotox: 13; HIF-2a inh: 11

Results for CCOC(=O)C1C(OC(=O)c2ccccc2)CC2CCC1N2C (stereo not given) ?
CF NFkB inh: -2; ABHD5-PLIN5 inh: 26*; TRPM1 prom inh: -1; Peg3 promoter: 2; KKLEB cytotox: 0; HIF-2a inh: 11; ABHD5-PLIN5 conf: 35*; HNF4 counter: 1

Results for O=C1NC(=O)N(c2ccccc2)C(=O)/C1=C/c1coc2ccc(O)cc2c1=O ?
CF NFkB inh: 3; ABHD5-PLIN5 inh: 37*; TRPM1 prom inh: -9; Peg3 promoter: 5; KKLEB cytotox: 6; HIF-2a inh: 10; ABHD5-PLIN5 conf: 90*; HNF4 counter: 88*

Results for COC(=O)c1nc(-c2ccc3c(n2)C(=O)C(N)=C(OC)C3=O)c(N)c(-c2ccc(OC)c(OC)c2O)c1C ?
CF NFkB inh: 89*; ABHD5-PLIN5 inh: 25*; TRPM1 prom inh: 100*; Peg3 promoter: 53*; KKLEB cytotox: -28; HIF-2a inh: 37; ABHD5-PLIN5 conf: -16; HNF4 counter: 14*

How did CCc1nnc(NS(=O)(=O)c2ccc(N=Cc3c(O)n(-c4ccc(Cl)cc4)c(=O)[nH]c3=O)cc2)s1 do in these assays?
CF NFkB inh: 3; ABHD5-PLIN5 inh: 30*; TRPM1 prom inh: -7; Peg3 promoter: 3; KKLEB cytotox: 4; HIF-2a inh: 9; ABHD5-PLIN5 conf: 7; HNF4 counter: 16*

What do the screens show for `COc1ccc(CCNC(=O)c2c(N)n(CCN3CCOCC3)c3nc4ccccc4nc23)cc1OC`?
CF NFkB inh: 16; ABHD5-PLIN5 inh: 25*; TRPM1 prom inh: 4; Peg3 promoter: 47; KKLEB cytotox: -18; HIF-2a inh: 6; ABHD5-PLIN5 conf: 16; HNF4 counter: 3

How did O=S(=O)(c1ccccc1)C1CN1c1c(F)c(F)c(F)c(F)c1F (stereo not given) do in these assays?
ABHD5-PLIN5 inh: 4; HIF-2a inh: -3

How did CCC(=O)c1cn(Cc2ccc(C#N)cc2)c2ccccc12 do in these assays?
CF NFkB inh: 3; ABHD5-PLIN5 inh: 5; TRPM1 prom inh: -9; Peg3 promoter: 10; KKLEB cytotox: -8; HIF-2a inh: 13

How did COc1ccc(-n2c(O)c(/C(C)=N/Nc3ccccc3)c(=O)[nH]c2=O)cc1 do in these assays?
CF NFkB inh: 1; ABHD5-PLIN5 inh: 15; TRPM1 prom inh: 5; Peg3 promoter: -4; KKLEB cytotox: 6; HIF-2a inh: 9

How did O=C1CC(c2cccnc2)=NN1c1ccc(Cl)cc1Cl do in these assays?
CF NFkB inh: 2; ABHD5-PLIN5 inh: 23*; TRPM1 prom inh: 7; Peg3 promoter: 4; KKLEB cytotox: -16; HIF-2a inh: -5; ABHD5-PLIN5 conf: 0; HNF4 counter: 0

Results for O=C(O)c1ccc(-n2c(O)c(/C=C3\C=Nc4ccccc43)c(=O)[nH]c2=O)cc1 ?
CF NFkB inh: -3; ABHD5-PLIN5 inh: 29*; TRPM1 prom inh: 18; Peg3 promoter: 5; KKLEB cytotox: 0; HIF-2a inh: 14; ABHD5-PLIN5 conf: 32*; HNF4 counter: 54*

Bioassay records from PubChem.
